Test results as given in PubChem BioAssay (NCATS).
Results filed as inconclusive are left out. Calls of active or inactive are those of the source.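 Rule for the calls, unless noted: active = compounds whose dose series gives a full or clear partial fitted curve of increased nuclear translocation; inconclusive = weak partial curve or effect only at the top dose; inactive = no dose-dependent translocation response.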

system: not listed separately; test: Stat Signaling Pathway (AID 446; active = well fitted curve in either direction with a large enough effect, not every such curve was filed as active;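 note: ME-180 cervical cancer cells given 40 pM IL-6 alongside compound; SIE-controlled beta-lactamase reporter measured as 460/530 nm FRET emission ratio; % is set by controls: 0 for no effect and ±100 for the full control effect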); settings: ME-180 (cervical carcinoma) SIE beta-lactamase reporter, IL-6 stimulated, 5 h; at 17.2 µM (top of the series) unless noted
Procedure, shortened: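 Compound effects on IL-6-induced STAT reporter activity were measured in ME-180 cells. After overnight culture, cells were co-treated with 40 pM IL-6 for 5 hrs before beta-lactamase substrate loading at room temperature.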

activity, negative = inhibition, inactive:
CCOC(=O)CC(=O)CSc1[nH]c(=O)cc(C)c1C#N 13.5%, Cc1cccc(-c2nnc3n2N=C(c2ccc(Br)cc2)CS3)c1 7.64%, CC(C)OC(=O)[C@H]1[C@H](c2ccc(Cl)cc2)[C@@](C#N)(C(N)=O)[C@@H]2C=CC(C(N)=O)=CN21 -11.5%, COC(=O)CSc1nnc2n(-c3ccc(OC)cc3)c(=O)c3c4c(sc3n12)CCCCC4 5.65%, CC(C)c1ccc(O)c(N)c1 2.34%, Cc1ccc(N2C(=O)CC(Cn3nc(C)cc3C)C2=O)cc1 (configuration not stated) 13.4%, CCC1(C)Cc2c(sc3[nH]c(=O)[nH]c(=O)c23)CS1 (configuration not stated) -2.55%, Cc1nnc(C)n1/N=C/c1cccn1C -1.54%, CCOC(=O)C1(c2nc(N)cs2)COC(=O)C1 (configuration not stated) 2.25%, OC(CNCCCN1CCCCC1)COc1ccccc1 (configuration not stated) 9.93%, COc1ccc(OC)c2c1CCC2=O 6.79%, COc1ccc(N2CCN(c3nc4c(c(=O)[nH]c(=O)n4C)n3CCCc3ccccc3)CC2)cc1 -11%, COc1ccc(OC)c(C2C(C#N)=C(N)Oc3cc(C)[nH]c(=O)c32)c1 (configuration not stated) 3.99%, O=C(c1nsnc1-c1ccccc1O)N1CCCCC1 -2.4%, CC1C/C=C/C=C/C=C/C=C/C(O[C@@H]2O[C@H](C)[C@@H](O)[C@H](N)[C@@H]2O)CC2OC(O)(CC(O)CC3OC3/C=C/C(=O)O1)CC(O)C2C(=O)O (some centres not stated) 5.83%, Cc1ccccc1OCC(O)Cn1c(N2CCN(c3ccccc3)CC2)nc2c1c(=O)[nH]c(=O)n2C (configuration not stated) -10.5%, C=CCOc1ccc(/C(O)=C2/C(=O)C(=O)N(CCCN3CCOCC3)C2c2ccccc2)cc1 (configuration not stated) -5.01%, O=C(CN1C(=O)c2ccccc2C1=O)NCc1ccccn1 10.5%, N/C(=N\S(=O)(=O)c1ccc(Cl)s1)c1ccccc1 -9.11%, CC(=O)C(=[N+]=[N-])C(=O)NCc1ccccc1 1.88%, CCN(CC)CCN1C(=O)C(=O)/C(=C(/O)c2ccc(F)cc2)C1c1cccnc1 (configuration not stated) -0.766%, CCOC(=O)COc1ccc(Oc2nc(C)cc(OC)n2)nn1 -0.709%

target: Glucocorticoid receptor (Homo sapiens) (UniProt P04150); test: GR-GFP Redistribution (AID 450); settings: U2OS GR-GFP nuclear translocation, laser cytometry, 2 h; series mostly up to 20.6 µM; note: potency is the fitted concentration of half-maximal effect
Sequence (P04150 whole entry, looked up): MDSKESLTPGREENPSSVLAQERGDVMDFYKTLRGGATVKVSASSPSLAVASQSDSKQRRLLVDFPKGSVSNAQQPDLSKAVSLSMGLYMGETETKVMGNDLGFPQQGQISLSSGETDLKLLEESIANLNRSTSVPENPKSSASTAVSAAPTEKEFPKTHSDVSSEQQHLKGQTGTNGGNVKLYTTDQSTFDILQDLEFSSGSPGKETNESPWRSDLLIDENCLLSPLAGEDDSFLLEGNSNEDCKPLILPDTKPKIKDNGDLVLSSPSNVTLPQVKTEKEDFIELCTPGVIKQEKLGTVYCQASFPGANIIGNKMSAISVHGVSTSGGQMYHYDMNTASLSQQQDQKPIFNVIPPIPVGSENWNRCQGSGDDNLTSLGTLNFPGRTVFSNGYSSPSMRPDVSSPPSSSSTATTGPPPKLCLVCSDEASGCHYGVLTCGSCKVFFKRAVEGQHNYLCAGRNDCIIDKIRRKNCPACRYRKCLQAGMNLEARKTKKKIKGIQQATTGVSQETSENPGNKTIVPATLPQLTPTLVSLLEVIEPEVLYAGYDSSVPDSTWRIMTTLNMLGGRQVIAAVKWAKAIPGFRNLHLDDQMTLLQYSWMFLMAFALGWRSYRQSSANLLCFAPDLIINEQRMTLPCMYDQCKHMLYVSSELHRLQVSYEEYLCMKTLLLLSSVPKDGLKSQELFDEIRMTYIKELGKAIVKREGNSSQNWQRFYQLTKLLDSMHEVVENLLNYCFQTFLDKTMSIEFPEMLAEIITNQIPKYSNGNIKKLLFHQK

Potency, inactive:
CCOC(=O)CC1=NC(=O)CS1 > 20.6 µM, Cc1cc(=O)oc2cc(OCC(=O)NCc3cccnc3)ccc12 > 20.6 µM, CC1(C)Cc2ccccc2-c2c1c(=O)n(-c1ccccc1)c1nnnn21 > 20.6 µM, CCN(CC)C(=O)C1CCN(c2ncnc3c2cnn3-c2ccc(C)cc2C)CC1 > 20.6 µM, COCCNc1oc(-c2ccc(Cl)cc2)nc1C#N > 20.6 µM, CCCNc1ncnc2c1cnn2-c1ccc(OC)cc1 > 20.6 µM, Cc1nc2ccccc2cc1O > 20.6 µM, Cc1cc(C)n(CC2CC(=O)N(c3cc(Cl)cc(Cl)c3)C2=O)n1 (configuration not stated) > 20.6 µM, Cc1ccc2[nH]c3c(c2c1)CN(C(=O)CN1CC(C)OC(C)C1)CC3 (configuration not stated) > 20.6 µM, CCC(NC(=O)Nc1ccc(O)cc1)(C(F)(F)F)C(F)(F)F > 20.6 µM, O=C(O)c1cc2sccc2s1 > 20.6 µM, CC(C)OC(=O)CC1=NC(=O)CS1 > 20.6 µM, COc1ccc(/C=C(/C#N)c2cccnc2)cc1OC > 20.6 µM, CC(=O)N(Cc1ccccc1)c1ccc(C(=O)O)cc1 > 20.6 µM, CCOC(=O)Cn1nc(C)c2ccccc2c1=O > 20.6 µM, COc1cccc(C2=CC(c3ccccc3)n3ncnc3N2)c1 (configuration not stated) > 20.6 µM, COc1ccc(CN2CCC(=O)NC2=O)cc1 > 20.6 µM, O=C1C2ON(c3ccccc3)C(c3ccncc3)C2C(=O)N1c1ccc(Br)cc1 (configuration not stated) > 20.6 µM, CCOC(=O)CC(=O)CSc1[nH]c(=O)cc(C)c1C#N > 20.6 µM, Cc1cccc(-c2nnc3n2N=C(c2ccc(Br)cc2)CS3)c1 > 20.6 µM, CC(C)OC(=O)[C@H]1[C@H](c2ccc(Cl)cc2)[C@@](C#N)(C(N)=O)[C@@H]2C=CC(C(N)=O)=CN21 > 20.6 µM, COC(=O)CSc1nnc2n(-c3ccc(OC)cc3)c(=O)c3c4c(sc3n12)CCCCC4 > 20.6 µM, CC(C)c1ccc(O)c(N)c1 > 20.6 µM, Cc1ccc(N2C(=O)CC(Cn3nc(C)cc3C)C2=O)cc1 (configuration not stated) > 20.6 µM, CCC1(C)Cc2c(sc3[nH]c(=O)[nH]c(=O)c23)CS1 (configuration not stated) > 20.6 µM, Cc1nnc(C)n1/N=C/c1cccn1C > 20.6 µM, CCOC(=O)C1(c2nc(N)cs2)COC(=O)C1 (configuration not stated) > 20.6 µM, OC(CNCCCN1CCCCC1)COc1ccccc1 (configuration not stated) > 20.6 µM, COc1ccc(OC)c2c1CCC2=O > 20.6 µM, COc1ccc(N2CCN(c3nc4c(c(=O)[nH]c(=O)n4C)n3CCCc3ccccc3)CC2)cc1 > 20.6 µM, COc1ccc(OC)c(C2C(C#N)=C(N)Oc3cc(C)[nH]c(=O)c32)c1 (configuration not stated) > 20.6 µM, O=C(c1nsnc1-c1ccccc1O)N1CCCCC1 > 20.6 µM, CC1C/C=C/C=C/C=C/C=C/C(O[C@@H]2O[C@H](C)[C@@H](O)[C@H](N)[C@@H]2O)CC2OC(O)(CC(O)CC3OC3/C=C/C(=O)O1)CC(O)C2C(=O)O (some centres not stated) > 20.6 µM, Cc1ccccc1OCC(O)Cn1c(N2CCN(c3ccccc3)CC2)nc2c1c(=O)[nH]c(=O)n2C (configuration not stated) > 20.6 µM, C=CCOc1ccc(/C(O)=C2/C(=O)C(=O)N(CCCN3CCOCC3)C2c2ccccc2)cc1 (configuration not stated) > 20.6 µM, O=C(CN1C(=O)c2ccccc2C1=O)NCc1ccccn1 > 20.6 µM, N/C(=N\S(=O)(=O)c1ccc(Cl)s1)c1ccccc1 > 20.6 µM, CC(=O)C(=[N+]=[N-])C(=O)NCc1ccccc1 > 20.6 µM, CCN(CC)CCN1C(=O)C(=O)/C(=C(/O)c2ccc(F)cc2)C1c1cccnc1 (configuration not stated) > 20.6 µM, CCOC(=O)COc1ccc(Oc2nc(C)cc(OC)n2)nn1 > 20.6 µM
